This is an account of results in PubChem BioAssay AID489037 (National Center for Advancing Translational Sciences (NCATS), 2010).

The target in the assay is Nuclear receptor ROR-gamma (Mus musculus) (UniProt P51450). Put plainly: Secondary confirmation assay for inhibitors of ROR gamma transcriptional activity. The settings on record: Drosophila S2 Gal4-RORgamma UAS-luciferase reporter, 20 h. From the text:
NIH Molecular Libraries Probe Production Network [MLPCN] NIH Chemical Genomics Center [NCGC] MLPCN Grant: R03 DA026211-01 Assay Provider: Dan Littman, New York University Keywords: NIH Roadmap, MLPCN, MLI, MLSMR, qHTS, NCGC, qHTS, nuclear hormone receptor, retinoic acid-related orphan receptor, ROR gamma Assay Overview: The retinoic acid-related orphan receptor (ROR) gamma is a transcription factor that has a central role in the differentiation of Th17 cells, a subset of T helper cells that secrete the inflammatory cytokines IL-17, IL-17F, and IL-22. Th17 cells have been implicated in graft versus host disease, autoimmune disease and asthma. ROR gamma is induced in naive T helper cells in the presence of TGF-beta combined with IL-6, IL-21, or IL-23, and thereafter directs the expression of the Th17 lineage cytokines. To study the mechanism of action of ROR gamma, an insect cell-based assay was screened. […] Small molecule inhibitors of ROR gamma activity are detected by a decrease in luciferase reporter activity.
Assay Protocol Summary: For screening, 600 cells in 4 uL/well were dispensed into white solid 1536-well plates (Grenier) using a solenoid-based dispenser. […] After addition of 1.5 uL Photinus luciferase detection reagent, the plates were incubated 10 min at ambient temperature and then read by an ViewLux (Perkin Elmer) to detect luminescence. […]

Records with an inconclusive call do not appear. The source made the active and inactive calls. Calls follow the shape of the dose curve; as a rule, active = well fitted inhibition curve with a large enough effect; inconclusive = small, poorly fitted or top-dose-only effect, or effect the other way; inactive = no such curve, though single readings can be large or run the other way.

Chain of Nuclear receptor ROR-gamma (Mus musculus) (P51450 whole entry, looked up, the tested form may be a part): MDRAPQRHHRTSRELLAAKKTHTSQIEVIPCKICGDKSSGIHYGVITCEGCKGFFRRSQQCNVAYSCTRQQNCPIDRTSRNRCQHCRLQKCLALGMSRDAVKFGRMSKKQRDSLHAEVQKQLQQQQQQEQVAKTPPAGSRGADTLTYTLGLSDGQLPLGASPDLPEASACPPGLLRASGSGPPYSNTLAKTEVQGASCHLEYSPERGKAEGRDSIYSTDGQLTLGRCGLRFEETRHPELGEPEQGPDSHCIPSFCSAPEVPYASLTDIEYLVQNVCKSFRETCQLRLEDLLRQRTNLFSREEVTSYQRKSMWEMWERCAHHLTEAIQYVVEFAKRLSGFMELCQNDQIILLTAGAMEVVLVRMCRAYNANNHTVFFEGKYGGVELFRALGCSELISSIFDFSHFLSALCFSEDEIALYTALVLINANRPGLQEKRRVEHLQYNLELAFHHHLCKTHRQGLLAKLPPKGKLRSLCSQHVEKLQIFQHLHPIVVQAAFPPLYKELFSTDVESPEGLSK

`CC1OC(O[C@@H]2C(O)CC(O[C@@H]3C(O)C[C@@H](OC4CC[C@@]5(C)C6CC[C@]7(C)C(C8=CC(=O)OC8)C(O)C[C@@]7(O)[C@H]6CC[C@@H]5C4)OC3C)OC2C)CC(O)C1O` (some centres not stated): the Potency was 4070 nM (active).

With `CO[C@H]1[C@@H](O)CC(OC2[C@@H](O)CC(OC3[C@@H](O)C[C@H](OC4CC[C@@]5(C)C(CCC6C5CC(O)[C@]5(C)[C@H](C7=CC(=O)OC7)CCC65O)C4)O[C@@H]3C)O[C@@H]2C)O[C@@H]1C` (some centres not stated), the Potency was 1820 nM (active).
